The text below walks through data of ChEMBL document CHEMBL2218924, “A broad activity screen in support of a chemogenomic map for kinase signalling research and drug discovery” (Biochem J, 2013).

Experiment [1] concerns the target Vascular endothelial growth factor receptor 3 (Homo sapiens) (UniProt P35916). Conditions: at 10 µM.
Experiment [2] deals with Macrophage colony-stimulating factor 1 receptor (Homo sapiens) (UniProt P07333). Conditions: at 10 µM.
For experiment [3], the target named is Tyrosine-protein kinase Fyn (Homo sapiens) (UniProt P06241). To be noted: at 1 µM.
Chain of Tyrosine-protein kinase Fyn (Homo sapiens) (P06241 2-537 limits assumed): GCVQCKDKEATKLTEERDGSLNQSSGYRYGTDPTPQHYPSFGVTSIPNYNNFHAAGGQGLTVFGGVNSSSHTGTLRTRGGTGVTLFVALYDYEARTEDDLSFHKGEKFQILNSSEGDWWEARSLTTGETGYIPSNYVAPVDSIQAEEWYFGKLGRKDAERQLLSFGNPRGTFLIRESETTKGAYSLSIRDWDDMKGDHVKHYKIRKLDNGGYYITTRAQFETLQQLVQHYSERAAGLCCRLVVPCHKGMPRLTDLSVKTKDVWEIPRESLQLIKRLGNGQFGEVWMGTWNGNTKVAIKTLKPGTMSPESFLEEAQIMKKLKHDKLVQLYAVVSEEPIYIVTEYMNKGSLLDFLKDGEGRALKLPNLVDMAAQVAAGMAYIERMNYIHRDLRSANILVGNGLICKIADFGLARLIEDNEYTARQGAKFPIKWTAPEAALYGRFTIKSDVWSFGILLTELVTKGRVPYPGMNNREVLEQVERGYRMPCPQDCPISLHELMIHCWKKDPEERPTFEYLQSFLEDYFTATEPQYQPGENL
Experiment [4] shares this target. To be noted: at 10 µM.
Experiment [5] concerns the target T1, Mitogen-activated protein kinase kinase kinase kinase 2 (Homo sapiens) (UniProt Q12851).
T1 sequence (whole entry): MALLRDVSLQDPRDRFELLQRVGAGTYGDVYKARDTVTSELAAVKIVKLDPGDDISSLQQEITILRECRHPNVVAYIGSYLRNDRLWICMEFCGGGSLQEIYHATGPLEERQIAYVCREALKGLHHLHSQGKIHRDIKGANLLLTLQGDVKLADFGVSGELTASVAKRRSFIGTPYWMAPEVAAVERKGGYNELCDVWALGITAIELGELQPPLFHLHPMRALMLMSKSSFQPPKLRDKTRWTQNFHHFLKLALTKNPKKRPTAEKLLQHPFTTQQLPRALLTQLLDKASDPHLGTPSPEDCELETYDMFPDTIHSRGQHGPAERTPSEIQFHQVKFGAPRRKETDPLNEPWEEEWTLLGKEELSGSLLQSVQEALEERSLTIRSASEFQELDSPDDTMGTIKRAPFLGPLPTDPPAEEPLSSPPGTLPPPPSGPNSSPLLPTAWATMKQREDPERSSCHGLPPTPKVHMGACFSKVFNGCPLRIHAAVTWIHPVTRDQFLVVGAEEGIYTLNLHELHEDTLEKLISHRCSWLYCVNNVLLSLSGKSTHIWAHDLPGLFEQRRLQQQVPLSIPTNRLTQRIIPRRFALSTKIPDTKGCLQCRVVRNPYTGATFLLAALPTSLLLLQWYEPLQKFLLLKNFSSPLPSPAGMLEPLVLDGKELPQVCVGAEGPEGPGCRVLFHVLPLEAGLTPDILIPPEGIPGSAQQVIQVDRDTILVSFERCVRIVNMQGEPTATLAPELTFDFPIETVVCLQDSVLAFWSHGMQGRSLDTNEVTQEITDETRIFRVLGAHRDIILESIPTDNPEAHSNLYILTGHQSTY
Conditions: at 1 µM.

In experiment [6] the target is T1, Mitogen-activated protein kinase kinase kinase kinase 2 (Homo sapiens). To be noted: at 10 µM.
Experiment [7] has as its target G protein-coupled receptor kinase 5 (Homo sapiens) (UniProt P34947). To be noted: at 10 µM.
Experiment [8] has as its target G protein-coupled receptor kinase 6 (Homo sapiens) (UniProt P43250). To be noted: at 10 µM.
Experiment [9] concerns the target T2, Rhodopsin kinase GRK7 (Homo sapiens) (UniProt Q8WTQ7).
T2 sequence (whole entry): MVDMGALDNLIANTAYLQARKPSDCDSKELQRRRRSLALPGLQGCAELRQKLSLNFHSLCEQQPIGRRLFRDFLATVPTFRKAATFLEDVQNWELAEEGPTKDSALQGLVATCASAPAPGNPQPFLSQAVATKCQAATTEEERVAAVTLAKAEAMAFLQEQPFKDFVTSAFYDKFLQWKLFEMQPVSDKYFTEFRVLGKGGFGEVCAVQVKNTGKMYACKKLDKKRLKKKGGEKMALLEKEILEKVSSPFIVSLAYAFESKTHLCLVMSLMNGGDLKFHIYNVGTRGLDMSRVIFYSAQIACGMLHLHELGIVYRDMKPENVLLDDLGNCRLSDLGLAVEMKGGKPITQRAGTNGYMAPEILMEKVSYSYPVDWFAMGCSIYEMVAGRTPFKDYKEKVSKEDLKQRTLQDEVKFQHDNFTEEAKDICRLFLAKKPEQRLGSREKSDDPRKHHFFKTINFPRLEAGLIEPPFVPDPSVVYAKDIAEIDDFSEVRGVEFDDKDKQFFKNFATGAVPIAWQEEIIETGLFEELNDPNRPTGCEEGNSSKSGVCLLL
To be noted: at 1 µM.

The target in experiment [10] is T2, Rhodopsin kinase GRK7 (Homo sapiens). Conditions: at 10 µM.
The target in experiment [11] is Glycogen synthase kinase-3 alpha (Homo sapiens) (UniProt P49840). Conditions: at 1 µM.
Chain of Glycogen synthase kinase-3 alpha (Homo sapiens) (P49840 2-483 limits assumed): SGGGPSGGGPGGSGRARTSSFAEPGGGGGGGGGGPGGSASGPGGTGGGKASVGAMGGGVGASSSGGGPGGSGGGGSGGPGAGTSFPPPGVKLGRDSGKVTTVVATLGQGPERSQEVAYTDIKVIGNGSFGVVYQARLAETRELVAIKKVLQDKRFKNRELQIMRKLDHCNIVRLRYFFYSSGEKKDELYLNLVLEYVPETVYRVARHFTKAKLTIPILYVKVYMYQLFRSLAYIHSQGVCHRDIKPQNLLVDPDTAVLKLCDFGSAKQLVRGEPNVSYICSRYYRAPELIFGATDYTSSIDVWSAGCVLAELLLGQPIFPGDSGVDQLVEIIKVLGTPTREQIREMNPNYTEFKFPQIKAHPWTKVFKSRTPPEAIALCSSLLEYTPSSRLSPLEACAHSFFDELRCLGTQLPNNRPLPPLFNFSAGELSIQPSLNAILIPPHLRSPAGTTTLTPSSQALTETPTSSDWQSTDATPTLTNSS
The target is the same in experiment [12]. To be noted: at 10 µM.
Experiment [13] concerns the target Glycogen synthase kinase-3 beta (Homo sapiens) (UniProt P49841). Conditions: at 1 µM.
For experiment [14] the target is unchanged. Conditions: at 10 µM.
Experiment [15] addresses Homeodomain-interacting protein kinase 2 (Homo sapiens) (UniProt Q9H2X6). Conditions: at 10 µM.
Experiment [16] has as its target Macrophage colony-stimulating factor 1 receptor (Homo sapiens) (UniProt P07333). Conditions: at 1 µM.
The target of experiment [17] is Homeodomain-interacting protein kinase 1 (Homo sapiens) (UniProt Q86Z02). Conditions: at 1 µM.
For experiment [18] the target is unchanged. Conditions: at 10 µM.
Experiment [19] concerns the target Homeodomain-interacting protein kinase 2 (Homo sapiens) (UniProt Q9H2X6). Conditions: at 1 µM.
Experiment [20] has as its target Homeodomain-interacting protein kinase 3 (Homo sapiens) (UniProt Q9H422). Conditions: at 1 µM.

Chain of G protein-coupled receptor kinase 5 (Homo sapiens) (P34947 whole entry, looked up): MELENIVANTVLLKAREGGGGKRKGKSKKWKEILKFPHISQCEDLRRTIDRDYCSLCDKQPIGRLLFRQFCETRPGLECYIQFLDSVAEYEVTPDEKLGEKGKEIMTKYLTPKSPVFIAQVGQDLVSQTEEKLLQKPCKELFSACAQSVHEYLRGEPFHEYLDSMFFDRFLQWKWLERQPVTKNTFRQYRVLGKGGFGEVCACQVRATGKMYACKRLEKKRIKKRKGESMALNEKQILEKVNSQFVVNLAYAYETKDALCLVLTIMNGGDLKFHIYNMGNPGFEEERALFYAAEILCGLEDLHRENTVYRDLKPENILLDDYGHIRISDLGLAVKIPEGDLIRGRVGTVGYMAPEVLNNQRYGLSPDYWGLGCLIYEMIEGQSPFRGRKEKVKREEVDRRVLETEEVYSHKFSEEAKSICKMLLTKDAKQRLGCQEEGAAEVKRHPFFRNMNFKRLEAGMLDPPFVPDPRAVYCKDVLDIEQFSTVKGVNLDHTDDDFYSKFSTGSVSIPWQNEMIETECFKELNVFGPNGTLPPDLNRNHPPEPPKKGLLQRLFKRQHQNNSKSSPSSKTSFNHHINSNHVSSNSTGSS
Chain of Glycogen synthase kinase-3 beta (Homo sapiens) (P49841 whole entry, looked up): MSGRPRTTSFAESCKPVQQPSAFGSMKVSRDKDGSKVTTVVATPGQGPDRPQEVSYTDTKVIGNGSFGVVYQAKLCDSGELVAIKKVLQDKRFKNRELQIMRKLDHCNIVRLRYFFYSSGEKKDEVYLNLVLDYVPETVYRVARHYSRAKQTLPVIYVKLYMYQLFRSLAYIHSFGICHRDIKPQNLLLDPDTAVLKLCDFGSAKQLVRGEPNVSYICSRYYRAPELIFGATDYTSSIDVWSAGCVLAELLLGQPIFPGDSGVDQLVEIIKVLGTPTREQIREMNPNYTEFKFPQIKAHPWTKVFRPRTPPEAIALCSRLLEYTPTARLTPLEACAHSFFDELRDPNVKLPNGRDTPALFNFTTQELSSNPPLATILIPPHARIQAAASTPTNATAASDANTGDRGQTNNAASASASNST
Chain of G protein-coupled receptor kinase 6 (Homo sapiens) (P43250 whole entry, looked up): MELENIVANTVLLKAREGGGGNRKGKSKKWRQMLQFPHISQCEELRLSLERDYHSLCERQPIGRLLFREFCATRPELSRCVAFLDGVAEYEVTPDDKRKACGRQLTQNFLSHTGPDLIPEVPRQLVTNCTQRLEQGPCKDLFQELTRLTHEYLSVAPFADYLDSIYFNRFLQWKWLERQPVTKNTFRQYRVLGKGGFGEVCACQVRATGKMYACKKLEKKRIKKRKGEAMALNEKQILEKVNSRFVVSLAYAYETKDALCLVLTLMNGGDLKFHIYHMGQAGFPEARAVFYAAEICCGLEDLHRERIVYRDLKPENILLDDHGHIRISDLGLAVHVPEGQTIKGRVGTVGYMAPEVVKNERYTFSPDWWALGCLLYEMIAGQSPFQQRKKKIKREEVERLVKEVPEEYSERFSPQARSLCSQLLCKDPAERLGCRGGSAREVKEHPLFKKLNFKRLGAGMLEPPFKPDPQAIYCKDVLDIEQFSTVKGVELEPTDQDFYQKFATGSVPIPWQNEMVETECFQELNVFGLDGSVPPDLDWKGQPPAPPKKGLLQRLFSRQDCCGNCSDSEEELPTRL
Chain of Macrophage colony-stimulating factor 1 receptor (Homo sapiens) (P07333 whole entry): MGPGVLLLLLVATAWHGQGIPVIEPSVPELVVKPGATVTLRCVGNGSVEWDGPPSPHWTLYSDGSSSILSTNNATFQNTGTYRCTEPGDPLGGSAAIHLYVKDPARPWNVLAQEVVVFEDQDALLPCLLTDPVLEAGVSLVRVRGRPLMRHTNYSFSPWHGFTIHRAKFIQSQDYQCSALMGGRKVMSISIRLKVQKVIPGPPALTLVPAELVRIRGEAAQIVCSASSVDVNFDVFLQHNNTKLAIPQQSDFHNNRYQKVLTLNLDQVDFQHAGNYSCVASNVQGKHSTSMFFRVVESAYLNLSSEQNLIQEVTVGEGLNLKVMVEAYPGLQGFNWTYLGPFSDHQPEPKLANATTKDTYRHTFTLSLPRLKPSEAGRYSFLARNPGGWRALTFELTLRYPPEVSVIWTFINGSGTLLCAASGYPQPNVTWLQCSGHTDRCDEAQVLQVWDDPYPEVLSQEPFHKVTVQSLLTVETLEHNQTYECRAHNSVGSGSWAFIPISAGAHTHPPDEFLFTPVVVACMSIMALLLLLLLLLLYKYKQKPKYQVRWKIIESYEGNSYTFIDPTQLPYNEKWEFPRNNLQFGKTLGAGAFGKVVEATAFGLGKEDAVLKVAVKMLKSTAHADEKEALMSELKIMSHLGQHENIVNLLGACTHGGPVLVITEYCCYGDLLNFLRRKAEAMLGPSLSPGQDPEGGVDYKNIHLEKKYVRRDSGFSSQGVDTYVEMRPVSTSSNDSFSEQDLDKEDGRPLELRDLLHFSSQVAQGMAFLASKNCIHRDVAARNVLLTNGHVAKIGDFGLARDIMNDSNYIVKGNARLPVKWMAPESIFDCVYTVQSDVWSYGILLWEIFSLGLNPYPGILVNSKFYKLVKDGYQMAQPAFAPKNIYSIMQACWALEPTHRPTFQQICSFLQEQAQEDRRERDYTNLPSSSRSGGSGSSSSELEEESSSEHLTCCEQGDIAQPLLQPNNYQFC
Chain of Homeodomain-interacting protein kinase 3 (Homo sapiens) (Q9H422 whole entry, looked up): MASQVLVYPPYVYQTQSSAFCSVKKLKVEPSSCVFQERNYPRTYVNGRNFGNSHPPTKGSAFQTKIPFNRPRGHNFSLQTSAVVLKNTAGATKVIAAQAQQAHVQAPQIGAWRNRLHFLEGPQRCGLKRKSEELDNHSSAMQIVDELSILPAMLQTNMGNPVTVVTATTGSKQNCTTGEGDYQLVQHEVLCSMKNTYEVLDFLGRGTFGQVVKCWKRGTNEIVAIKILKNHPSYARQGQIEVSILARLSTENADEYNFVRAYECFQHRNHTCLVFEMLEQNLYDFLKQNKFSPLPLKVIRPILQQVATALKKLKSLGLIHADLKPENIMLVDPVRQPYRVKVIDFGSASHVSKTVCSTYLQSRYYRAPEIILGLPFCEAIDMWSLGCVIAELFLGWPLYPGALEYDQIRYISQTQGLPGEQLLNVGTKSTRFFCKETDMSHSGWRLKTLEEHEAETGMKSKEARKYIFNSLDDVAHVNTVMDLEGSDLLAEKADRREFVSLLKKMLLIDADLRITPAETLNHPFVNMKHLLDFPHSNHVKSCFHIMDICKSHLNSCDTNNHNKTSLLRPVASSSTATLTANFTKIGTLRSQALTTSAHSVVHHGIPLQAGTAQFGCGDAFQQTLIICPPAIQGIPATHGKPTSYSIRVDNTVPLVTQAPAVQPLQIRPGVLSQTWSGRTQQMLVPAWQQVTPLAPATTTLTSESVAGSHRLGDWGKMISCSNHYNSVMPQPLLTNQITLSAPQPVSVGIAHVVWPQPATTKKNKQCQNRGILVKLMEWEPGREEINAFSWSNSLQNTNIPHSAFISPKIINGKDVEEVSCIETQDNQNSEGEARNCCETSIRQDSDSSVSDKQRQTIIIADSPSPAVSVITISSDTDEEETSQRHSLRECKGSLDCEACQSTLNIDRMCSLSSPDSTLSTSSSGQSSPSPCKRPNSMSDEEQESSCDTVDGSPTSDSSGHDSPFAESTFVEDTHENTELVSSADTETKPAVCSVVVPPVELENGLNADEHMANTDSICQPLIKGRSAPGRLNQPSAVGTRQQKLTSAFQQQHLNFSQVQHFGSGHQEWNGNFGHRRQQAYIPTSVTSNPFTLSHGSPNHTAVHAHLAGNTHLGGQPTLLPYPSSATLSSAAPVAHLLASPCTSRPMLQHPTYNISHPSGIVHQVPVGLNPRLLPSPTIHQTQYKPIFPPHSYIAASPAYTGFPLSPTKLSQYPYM

For the compound `CCCCc1c(-c2ccc(O)cc2)[nH]c2nccnc12`, the residual activity in experiment [1] is 2%; in [2], 6%; in experiment [3], 43%; in experiment [4], 11%; in experiment [5], 7%; in experiment [6], 4%. Also, the residual activity was 90% in experiment [7]; 90% in experiment [8]; 86% in [9]; 87% in [10]; 62% in experiment [11]; 20% in experiment [12]. In addition, the residual activity in experiment [13] amounted to 79%; in experiment [14] it was 73%; in [15], 62%.
As to `O=c1cc(N2CCOCC2)oc2c(-c3ccccc3)cccc12`, the residual activity was determined as 72% in experiment [1]; 66% in experiment [16]; 62% in experiment [2]; 70% in experiment [6]; 77% in [8]; 81% in experiment [10].
As for `O=C(c1ccccc1)c1ccc(N2CCOCC2)cc1O`, the residual activity was found to be 85% in experiment [1]; 75% in experiment [16]; 55% in experiment [2]; 95% in experiment [5]; 89% in experiment [6]; 88% in [8]. For the same compound, the residual activity was 95% in experiment [10]; 91% in experiment [11]; 121% in experiment [12]; 96% in experiment [13]; 87% in [14]; 98% in [17]. Moreover, the residual activity worked out at 97% in experiment [18], 97% in experiment [19], 94% in experiment [15] and 87% in experiment [20].
In the case of `O=C(Nc1nc2ccccc2n1CCN1CCOCC1)c1cccc([N+](=O)[O-])c1`, the residual activity in [1] is 40%; in experiment [16], 8%; in [2] it was 5%; in [5], 70%; in experiment [6], 67%; in experiment [7], 85%. Besides, the residual activity came to 79% in experiment [10], 113% in experiment [11] and 116% in [12].
With `Nc1nccc(-c2c(-c3ccc(F)cc3)ncn2C2CCNCC2)n1`, the residual activity came to 10% in experiment [1]; 82% in experiment [5]; 61% in [6]; 64% in experiment [14]; 82% in experiment [18]; 62% in experiment [15].
Take `NC(=O)c1cccc(-c2cc(Nc3ccc(OC(F)(F)F)cc3)ncn2)c1`: the residual activity in [1] is 81%; in experiment [16] it was 74%; in experiment [2] it was 73%; in [4], 78%; in experiment [6] it was 88%; in [8], 100%. Moreover, the residual activity in experiment [11] is 98%; in experiment [12] it was 82%; in [14], 64%.
Regarding `COc1cc2c(cc1OC)-c1n[nH]c(Nc3cccc(F)c3)c1C2`, the residual activity in [16] came to 1%; in [2], 0%; in experiment [3], 16%; in experiment [4], 0%; in [6], 44%; in experiment [8] it was 81%. Moreover, the residual activity in [10] stood at 80%; in experiment [11], 115%; in [12], 108%; in experiment [14] it was 75%.
For `NCCNc1ncc(C(N)=O)c(Nc2cccc(C(F)(F)F)c2)n1`, the residual activity is 48% in experiment [1]; 57% in [16]; 4% in experiment [2]; 13% in experiment [5]; 0% in experiment [6]; 79% in experiment [7]. For the same compound, the results for the residual activity in experiment [8] and in experiment [14] were 73% and 26%, respectively.
On to `Oc1cccc(-c2nc(N3CCOCC3)c3oc4ncccc4c3n2)c1`, for which the residual activity came out at 78% in experiment [16]; 80% in experiment [2]; 82% in [3]; 88% in [4]; 85% in experiment [6]; 93% in experiment [9]. Moreover, the residual activity in [10] is 94%; in experiment [12] it was 127%; in [19], 84%; in experiment [15] it was 89%; in experiment [20], 93%.
For the compound `N#C/C(=C1/Nc2ccccc2S1)c1ccnc(NCCc2cccnc2)n1`, the residual activity was determined as 22% in experiment [1]; 70% in [16]; 31% in experiment [2]; 79% in [5]; 18% in [6]; 1% in experiment [11]. The residual activity was -1% in experiment [12]; 8% in experiment [13]; 1% in experiment [14]; 47% in [19]; 6% in experiment [15]; 88% in experiment [20].
